Among the data in PubChem BioAssay (NCI) are growth values, retold here.

About 83,000 compounds went through this panel and 20% of them were active in at least one assay; those are over-represented in the sample as a whole.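 Cells were grown in 96-well plates and exposed to the test compound at a single concentration for 48 hours; results are reported as percent growth, with values below 10 considered active.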 A number with no mark means an inactive call. Calls of active or inactive are those of the source.

Among the test systems are T-47D breast; BT-549 breast; MDA-MB-435 melanoma; SW-620 colon; MCF7 breast; HCT-116 colon; HCC-2998 colon; KM12 colon.
Test in all cases: NCI-60 one-dose screen, 48 h (100 = growth as untreated, 0 = no growth, -100 = all killed)
Conditions in all cases: 10 µM unless noted

Turning to `CN1C(=O)N(C)C2C1NN=c1s/c(=C\c3cccnc3)c(=O)n12` (centres undefined), the growth in the test on T-47D breast was 91.2%; in the test on BT-549 breast, 79.9%; in the test with MDA-MB-435 melanoma, 8.5% (active); with SW-620 colon, 59.1%; in the test with MCF7 breast, 51.6%; with HCT-116 colon it was 75.9%. In addition, the growth with HCC-2998 colon was 92.2%; with KM12 colon, 53.8%.
For `CC(C)C1=CC2=C(C=O)C[C@@H]3[C@](C)(CCC[C@@]3(C)C(=O)OCC#CCN3CCCC3)[C@H]2CC1`, the growth in the test on T-47D breast was 54.7%; in the test on BT-549 breast, 63.9%; in the test on MDA-MB-435 melanoma, 92.8%; in the test with SW-620 colon it was 88%; in the test on MCF7 breast, 85.7%; with HCT-116 colon, 50.3%. Further, the growth in the test on HCC-2998 colon was 93.9%; in the test with KM12 colon, 75.1%.
Consider `Cc1cc(C)n(-c2nnc3n2N=C(c2ccc(-c4ccccc4)cc2)CS3)n1`, for which the growth in the test with T-47D breast is 48.7%; in the test on BT-549 breast, 48.7%; with MDA-MB-435 melanoma it was -7.2% (active); in the test on SW-620 colon, 36.7%; in the test on MCF7 breast, 28%; with HCT-116 colon, 41.8%. Moreover, the growth is 76.8% in the test on HCC-2998 colon and 53% in the test with KM12 colon.
In the case of `C=C(C)[C@@H]1C[C@H](O)Cc2cc(F)ccc2N1`, the growth is 95.6% in the test on T-47D breast; 98.1% in the test on BT-549 breast; 97.7% in the test on MDA-MB-435 melanoma; 91.9% in the test with SW-620 colon; 103% in the test with MCF7 breast; 92.9% with HCT-116 colon. Further, the values for the growth with HCC-2998 colon and in the test with KM12 colon were 118% and 106%, respectively.
For `CSc1nc2c(c(=O)[nH]1)C(c1ccc(C)cc1)C=C(C(=O)O)N2` (centres undefined), the growth was 96.6% in the test on T-47D breast; 93.6% in the test with BT-549 breast; 102% with MDA-MB-435 melanoma; 99.8% in the test with SW-620 colon; 101% with MCF7 breast; 109% with HCT-116 colon. The growth in the test with HCC-2998 colon was 102%; with KM12 colon it was 112%.
Consider `O=C(CSc1nc2ccccc2[nH]1)c1ccc(N2CCOCC2)cc1`, for which the growth was 94.1% in the test on T-47D breast; 93% in the test on BT-549 breast; 100% with MDA-MB-435 melanoma; 94.5% in the test with SW-620 colon; 92.2% in the test on MCF7 breast; 94.3% in the test with HCT-116 colon. In addition, the growth is 98.3% in the test with HCC-2998 colon and 104% in the test with KM12 colon.
As to `O=C(O)c1nc(-c2ccccc2)oc1N1CCOCC1`, the growth is 82.9% in the test with T-47D breast; 97.5% in the test on BT-549 breast; 97.5% with MDA-MB-435 melanoma; 96% with SW-620 colon; 98.3% in the test on MCF7 breast; 94.6% in the test with HCT-116 colon. Moreover, the growth in the test on HCC-2998 colon is 105%; in the test with KM12 colon it was 88.9%.
With `Cc1c(C(N)=O)sc2c1c(=O)n(Cc1ccccc1)c1nnc(Nc3ccccc3)n21`, the growth with T-47D breast was 89%; with BT-549 breast, 123%; in the test with MDA-MB-435 melanoma, 103%; in the test on SW-620 colon it was 108%; with MCF7 breast, 100%; with HCT-116 colon, 94.2%. Also, the growth is 110% in the test on HCC-2998 colon and 93.6% in the test on KM12 colon.
In the case of `CC(=O)Oc1csc(N(C(C)=O)c2cccc(C(F)(F)F)c2)n1`, the growth was 87.7% with T-47D breast; -89.8% (active) in the test on BT-549 breast; 98.1% in the test with MDA-MB-435 melanoma; 98.7% with SW-620 colon; 90.8% with MCF7 breast; 86.6% with HCT-116 colon. Moreover, the growth in the test with HCC-2998 colon was 108%; with KM12 colon it was 99.3%.
On to `CC(=O)Oc1cccc(S(=O)(=O)n2cc(C(=O)C(=O)Nc3ccncc3)c3ccccc32)c1`, for which the growth was 73.6% with T-47D breast; 83.8% with BT-549 breast; 38.5% with MDA-MB-435 melanoma; 98% in the test with SW-620 colon; 79.5% with MCF7 breast; 76.6% with HCT-116 colon. Further, the growth was 84.3% with HCC-2998 colon and 83.6% in the test on KM12 colon.
Consider `COc1cccc(-c2cc3c(O)cc(C#N)cc3[nH]2)c1`, for which the growth was 101% in the test with T-47D breast; 81.7% in the test with BT-549 breast; 70.6% in the test on MDA-MB-435 melanoma; 88% in the test with SW-620 colon; 88.3% in the test with MCF7 breast; 89.9% with HCT-116 colon. The growth in the test with HCC-2998 colon is 93.8%; with KM12 colon, 78.1%.
Regarding `CC1=NC2=CC=CC3=NC(C(Cl)(Cl)Cl)=NC(=N1)N23`, the growth was 61.4% in the test with T-47D breast; 45.9% with BT-549 breast; 77.9% with MDA-MB-435 melanoma; 78.4% in the test on SW-620 colon; 62.7% in the test on MCF7 breast; 68.3% with HCT-116 colon. The growth in the test on HCC-2998 colon was 57.5%; in the test with KM12 colon, 85.5%.
Regarding `COc1ccc(-c2c(N)n[nH]c2-c2cc3c(c(OC)c2OC)OCO3)cc1`, the growth with T-47D breast is 106%; in the test on BT-549 breast, 101%; in the test on MDA-MB-435 melanoma it was 106%; in the test with SW-620 colon, 101%; in the test on MCF7 breast, 101%; with HCT-116 colon, 94.1%. Moreover, the growth with HCC-2998 colon is 106%; in the test with KM12 colon, 99.9%.
